# Screen size: about 220,000 compounds; about 530 (0.24%) were called active. Rule as the data show it: active = inhibition above about 13%; inconclusive = no clear call, values can overlap the other calls; inactive = below that. Shown is part of a subset that was picked to be rich in actives. Results with a measured potency or affinity are listed apart.
# Molecular target: Bifunctional protein GlmU (Mycobacterium tuberculosis (strain ATCC 25618 / H37Rv)) (UniProt P9WMN3)
# Assay: inhibition of mycobacterial GlmU enzyme – biochemical, glucosamine-1-phosphate acetyltransferase (AID 1376);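 also: 0% = complete reaction with vehicle and 100% = reaction without substrate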
# Conditions: M. tuberculosis GlmU acetyltransferase enzyme assay; stronger effect = higher value;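 tested at 30 µM in the primary screen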
# Bifunctional protein GlmU (Mycobacterium tuberculosis (strain ATCC 25618 / H37Rv)), sequence (P9WMN3 whole entry, looked up): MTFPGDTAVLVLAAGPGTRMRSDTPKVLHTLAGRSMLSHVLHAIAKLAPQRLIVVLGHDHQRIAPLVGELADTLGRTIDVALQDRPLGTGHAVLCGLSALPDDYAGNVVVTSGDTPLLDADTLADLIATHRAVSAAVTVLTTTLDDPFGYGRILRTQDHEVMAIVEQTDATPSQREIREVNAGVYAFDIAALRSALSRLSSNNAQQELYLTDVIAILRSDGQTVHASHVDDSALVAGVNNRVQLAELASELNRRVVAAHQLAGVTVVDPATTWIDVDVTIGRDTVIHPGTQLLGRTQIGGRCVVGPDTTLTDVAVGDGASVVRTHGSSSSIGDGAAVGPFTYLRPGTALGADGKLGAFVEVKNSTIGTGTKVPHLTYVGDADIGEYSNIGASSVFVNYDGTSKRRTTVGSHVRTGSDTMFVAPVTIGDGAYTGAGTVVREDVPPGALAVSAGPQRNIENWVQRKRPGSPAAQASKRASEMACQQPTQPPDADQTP
row,Compound,inhibition
1,COc1ccc(Cl)cc1NC(=O)NC(C)C,-2.94% (inactive)
2,COC(=O)c1c(C)n(-c2ccc(C)cc2)c2ccc(O)cc12,-3.11% (inactive)
3,O=C(Nc1ccc2nc(-c3ccco3)c(-c3ccco3)nc2c1)N1CCCCCC1,14.8% (active)
4,Cc1nc2ccccc2c(=O)n1NC(=O)Cc1ccc([N+](=O)[O-])cc1,-0.18% (inactive)
5,CCc1nc2ccccc2[nH]1,-1.65% (inactive)
6,O=C(CN(Cc1cccs1)C(=O)CNS(=O)(=O)c1ccc(F)cc1)NCC1CCCO1 (centres undefined),3.23% (inactive)
7,Cc1ccc(NC(=O)c2cccc(C(=O)OC(C)C)n2)c(Br)c1,-4.22% (inactive)
8,Cc1ccccc1C(=O)NNC(=O)CSc1nnc(-c2ccncc2)n1-c1ccccc1,-3.22% (inactive)
9,OCC#CC[N+]1(CC#Cc2ccccc2)CCOCC1,-6.73% (inactive)
10,Cc1cc(C)n2nc(C(=O)NCCc3ccccc3)nc2n1,14.6% (active)
11,O=C1c2cccc(O)c2C(=O)c2c(O)cccc21,6.42% (inactive)
12,CC(C)(C)C1CCC2(CC1)CC(=O)c1ccccc1O2 (centres undefined),0.53% (inactive)
13,O=C1CSC(=S)N1/N=C/c1ccc(O)c([N+](=O)[O-])c1,55.6% (active)
14,O=C1N=c2ccccc2=C1c1sc(NS(=O)(=O)c2ccccc2)nc1O,13.8% (active)
15,COc1ccc(C(CNC(=O)c2ccc(S(=O)(=O)N(C)C)cc2)N2CCCCC2)cc1 (centres undefined),0.14% (inactive)
16,N#CC(C#N)=Cc1cccn1-c1ccc(S(N)(=O)=O)cc1,-1.86% (inactive)
17,O=C1CCCC(O)=C1N=Nc1ccc(Cl)c(Cl)c1,0.41% (inactive)
18,Cc1ccccc1NC(=O)Nc1cc(-c2ccccc2)nn1C,-3.02% (inactive)
19,Cc1cc(C)n(-c2nc(C)nc(NCc3ccccc3)n2)n1,-4.13% (inactive)
20,CSC1=NSC2=NC(=O)/C(=C/c3coc4ccccc4c3=O)C(=N)N12,8.95% (inactive)

row,Compound,inhibition
1,CCc1cc2c(SCC(=O)c3ccccc3)ncnc2s1,-3.16% (inactive)
2,CCOc1ccccc1NC1=C(Cl)C(=O)N(c2ccc(OC)cc2)C1=O,-5.57% (inactive)
3,O=C(NCc1n[nH]c(=S)n1-c1ccc(F)cc1)c1ccco1,3.33% (inactive)
4,Cc1ccc(-c2nnc(CSc3nnc(COc4ccccc4)n3-c3ccc(C)cc3)o2)cc1,2.51% (inactive)
5,O=C1Nc2ccccc2/C1=N/N=C/c1cccc(O)c1,0.15% (inactive)
6,Cc1ccccc1/C=C1\SC(=S)N(/N=C/c2cc([N+](=O)[O-])ccc2O)C1=O,-0.74% (inactive)
7,CCC(c1ccccc1)c1nnc(NC(=O)c2ccco2)s1 (centres undefined),4.36% (inactive)
8,Cn1cnnc1SCc1ccc(C(=O)N/N=C(\CCC(=O)O)c2ccc(C(C)(C)C)cc2)cc1,-2.55% (inactive)
9,Cc1[nH]oc(=O)c1N=Nc1c(Cl)cccc1Cl,1.64% (inactive)
10,CC1CCN(c2nnc(-c3ccccc3)c3ccccc23)CC1,0.97% (inactive)
11,Cc1occc1-c1n[nH]c(=S)n1-c1ccccc1,12.8% (active)
12,CC(C(=O)N=c1sc2ccccc2n1C)N1C(=O)C2CC=CCC2C1=O (centres undefined),13.6% (active)
13,CNC(=S)N1CCN(C(=O)c2ccco2)CC1,2.06% (inactive)
14,COc1ccccc1N1CCN(C(=O)/C=C/c2c(Cl)nc3ccccn23)CC1,1.7% (inactive)
15,O=C(Cn1nc(-c2ccccc2)ccc1=O)N1CCC2(CC1)OCCO2,-1.66% (inactive)
16,O=C(/C=C/c1ccco1)Nc1ccccc1C(=O)Nc1cccc(C(=O)O)c1,3.1% (inactive)
17,O=C(Cc1ccccc1[N+](=O)[O-])Nc1ccc2c(c1)OCO2,0.87% (inactive)
18,CCOC(=O)Cc1csc(NC(=O)c2ccco2)n1,4.22% (inactive)
19,O=C(NCC(=O)N(c1ccccc1)C(C(=O)NC1CCCCC1)c1cccnc1)c1cccs1 (centres undefined),-3.93% (inactive)
20,Nc1c(C(=O)c2ccc(F)cc2)oc2ccccc12,1.74% (inactive)

row,Compound,inhibition
1,CC(C)(C)P(=O)(N1CCOCC1)N1CCOCC1,-0.04% (inactive)
2,CC(=O)N=c1sc2ccccc2n1C,-1.3% (inactive)
3,CC(C)Cc1nnc(NC(=O)c2cc(-c3ccccc3)nc3ccccc23)s1,0.66% (inactive)
4,Cc1[nH]c(=O)[nH]c(=O)c1/C=N/NC(=O)[C@H](C)NC(=O)OC(C)(C)C,12.9% (active)
5,COc1cc2nc(C3CCC3)n(NC(=O)C3CCC(OC)CC3)c(=O)c2cc1OC (centres undefined),0.09% (inactive)
6,CC(=O)Nc1ccc(NS(=O)(=O)c2ccc(Cl)c(C(=O)O)c2)cc1,-0.86% (inactive)
7,Cc1ccc(S(=O)(=O)Nc2nccs2)cc1[N+](=O)[O-],-3.62% (inactive)
8,Cc1ccc(CCNC(=O)CN(C)S(=O)(=O)c2ccc3c(c2)c(=O)n(C)c(=O)n3C)cc1,2.34% (inactive)
9,COc1ccc(CC(=O)Nc2c3c(nn2-c2cccc(C)c2C)CS(=O)C3)cc1 (centres undefined),0.63% (inactive)
10,COCCn1cnnc1SCC(=O)Nc1cccc(S(=O)(=O)N2CCCCCC2)c1,1.58% (inactive)
11,CCCCCCOC(=O)CCc1c(C)nc(N)[nH]c1=O,1.43% (inactive)
12,Cc1ccc(Oc2ccc(OCC(=O)OC3CCS(=O)(=O)C3)cc2)cc1 (centres undefined),-1.4% (inactive)
13,COCc1cc(C)nc(SCC(=O)Nc2cccc(C)c2C)c1C#N,3.01% (inactive)
14,COc1ccc(Cc2c(O)nc(SCC(=O)c3ccc(OC)cc3)[nH]c2=O)cc1,2.96% (inactive)
15,CC(=C\c1ccccc1)/C=C1/SC(=S)N(C(C(=O)O)C(C)C)C1=O (centres undefined),5.39% (inactive)
16,CC1CCN(c2ncnc3ccccc23)CC1,2.04% (inactive)
17,Cc1ccc(CNC(=O)c2ccc3c(=O)[nH]c4c(C(=O)NCC5CCCO5)sc(=S)n4c3c2)cc1 (centres undefined),13.2% (active)
18,Cc1ccc(N=Nc2c(=O)[nH]n3c(=O)cc(C)[nH]c23)cc1,9.14% (inactive)
19,N/C(=N\O)c1ccc(NC(=O)c2cccs2)cc1,4.24% (inactive)
